CYP2C9 act = CYP2C9 (human) activation | P11712 | actives 1.4% (n = 96,000) | activation factor at 5 µM | recombinant CYP2C9, luciferin-H conversion, luminescence; hits give high values; factor 1 = untreated enzyme, 0 = blocked;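 active = activation factor of 2 or more for CYP2C9 at a 5 µM dose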;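 also: 0 = sulfaphenazole-blocked wells and 1 = vehicle-only wells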
Target sequence (P11712 whole entry, looked up): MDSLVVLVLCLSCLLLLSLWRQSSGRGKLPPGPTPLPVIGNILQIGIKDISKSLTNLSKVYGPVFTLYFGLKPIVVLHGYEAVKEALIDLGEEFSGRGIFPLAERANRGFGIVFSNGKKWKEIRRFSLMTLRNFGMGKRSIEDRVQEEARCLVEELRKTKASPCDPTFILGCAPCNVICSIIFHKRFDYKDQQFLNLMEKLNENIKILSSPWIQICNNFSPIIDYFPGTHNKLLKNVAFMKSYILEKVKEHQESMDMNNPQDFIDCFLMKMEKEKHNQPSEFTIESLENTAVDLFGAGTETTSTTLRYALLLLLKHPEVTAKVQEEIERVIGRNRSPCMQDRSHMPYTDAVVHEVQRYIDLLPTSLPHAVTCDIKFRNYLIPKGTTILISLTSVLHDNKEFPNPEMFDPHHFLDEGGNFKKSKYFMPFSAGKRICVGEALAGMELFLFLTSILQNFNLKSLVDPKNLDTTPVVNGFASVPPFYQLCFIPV
PostGolgi yeast = growth inhibition of a yeast mutant, post-Golgi transport screen | actives 0.9% (n = 98,000) | inhibition, % at 10 µM | post-Golgi transport phenotypic cell assay;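 also: yeast cells grown in 1536-well plates; yeast grown about 18 h at 30C before absorbance read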
CYP2C19 activ = cytochrome P450 2C19 (human) activation; 96,000 tested, under 10 active; recombinant CYP2C19, luciferin-H EGE luminescence; hits give high values; 0 = fully inhibited enzyme, 1 = untreated enzyme; activation factor at 5 µM;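 active = activation factor of at least 2 at 5 µM in the primary screen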;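 also: 0 = wells with 2.5 mM tranylcypromine and 1 = vehicle-only wells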
PostGolgi ctrl = inhibits growth of the yeast control strain | efflux-deficient yeast background strain, growth absorbance A615, 16 h | inhibition, % at 10 µM | actives 5% (n = 98,000) | AID 738
CYP2C19 inh = blocks human cytochrome P450 2C19 | P33261 | CYP2C19 Supersomes, luciferin-H EGE luminescence, 30 min | inhibition, % at 5 µM | actives 21% (n = 96,000);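 active = CYP2C19 inhibition above a set limit at 5 µM in the primary screen, cut at about 50% in these data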;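 also: plate controls were negative control wells for no effect and 2.5 mM tranylcypromine positive control for full effect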
CYP2C9 inh = human CYP2C9 inhibition; P11712; CYP2C9 Supersomes, luciferin-H conversion, luminescence; inhibition, % at 5 µM; actives 20% (n = 96,000); AID 777;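 active = blocking of liver enzyme CYP2C9 beyond about 50% at 5 µM, limit read from the data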
Active calls of the source: *. Rows were chosen to be rich in hits. Some 32% of all compounds tested hit in one or more screens of this group. Rule as the data show it, unless noted: active = inhibition above about 30%; inactive = the rest.

What do the screens show for `CCC1CCCCN1C(=O)Cn1c(C(=O)OC)cc2sc(Cl)cc21` (stereo not drawn)?
CYP2C9 act: 0.9; PostGolgi yeast: -6; CYP2C19 activ: 0.7; PostGolgi ctrl: 28; CYP2C19 inh: 31; CYP2C9 inh: 7

How did COC(=O)CC1=C(C(=O)OC)C(c2ccncc2)C(C#N)=C(N)O1 (stereo not drawn) do in these assays?
CYP2C9 act: 0.2; PostGolgi yeast: 1; CYP2C19 activ: 0.2; PostGolgi ctrl: 4; CYP2C19 inh: 80*; CYP2C9 inh: 80*

Results for CCC(C)OC(=O)C1=C(C)NC(=O)CC1c1ccccc1OC (stereo not drawn) ?
CYP2C9 act: 0.9; PostGolgi yeast: 5; CYP2C19 activ: 0.7; PostGolgi ctrl: 10; CYP2C19 inh: 34; CYP2C9 inh: 14

Results for CCOC(=O)CC1=C(C(=O)OCC)C(c2cc(OC)c(OC)cc2OC)C(C#N)=C(N)O1 (stereo not drawn) ?
CYP2C9 act: 0.5; PostGolgi yeast: -2; CYP2C19 activ: 0.7; PostGolgi ctrl: 12; CYP2C19 inh: 33; CYP2C9 inh: 48

Results for Cc1nc2nc(C)c(CCC(=O)O)c(C)n2n1 ?
CYP2C9 act: 1.1; PostGolgi yeast: 15; CYP2C19 activ: 1; PostGolgi ctrl: 2; CYP2C19 inh: 4; CYP2C9 inh: -7

How did Nc1ccc(C(=O)N/N=C2\CCCc3c2[nH]c2ccccc32)cc1 do in these assays?
CYP2C9 act: 1.3; PostGolgi yeast: -5; CYP2C19 activ: 1.1; PostGolgi ctrl: 44*; CYP2C19 inh: -6; CYP2C9 inh: -25

How did O=C(NCc1ccccc1)NC1CC2CCC(C1)N2Cc1ccco1 (stereo not drawn) do in these assays?
CYP2C9 act: 0.9; PostGolgi yeast: -16; CYP2C19 activ: 0.8; PostGolgi ctrl: 2; CYP2C19 inh: 24; CYP2C9 inh: 10

Results for COc1ccc(NC(=O)CSc2nnc(-c3cccnc3)n2Cc2ccco2)c(OC)c1 ?
CYP2C9 act: 0.5; PostGolgi yeast: 10; CYP2C19 activ: 0.6; PostGolgi ctrl: -5; CYP2C19 inh: 37; CYP2C9 inh: 49

What do the screens show for `Cc1ccccc1CS(=O)(=O)c1nnc([C@H](Cc2ccccc2)NC(=O)OC(C)(C)C)o1`?
CYP2C9 act: 0.3; PostGolgi yeast: 37*; CYP2C19 activ: 0.7; PostGolgi ctrl: 51*; CYP2C19 inh: 28; CYP2C9 inh: 66*

Results for Cn1nnnc1SCCNCc1ccc(Cl)cc1 ?
CYP2C9 act: 1.1; PostGolgi yeast: -1; CYP2C19 activ: 0.2; PostGolgi ctrl: 0; CYP2C19 inh: 84*; CYP2C9 inh: -14

How did Cc1ccccc1NC(=O)c1ccc(-c2ccc(Cl)cc2Cl)o1 do in these assays?
CYP2C9 act: 0.5; PostGolgi yeast: -1; CYP2C19 activ: 0.7; PostGolgi ctrl: 54*; CYP2C19 inh: 33; CYP2C9 inh: 49

How did NC(=O)C1(N2CCCCC2)CCN(c2nc(-c3ccccc3)cs2)CC1 do in these assays?
CYP2C9 act: 0.1; PostGolgi yeast: 7; CYP2C19 activ: 0; PostGolgi ctrl: 15; CYP2C19 inh: 95*; CYP2C9 inh: 88*

How did CCN(Cc1cc2ccccc2[nH]c1=O)C(=O)C(C)C do in these assays?
CYP2C9 act: 1; PostGolgi yeast: 2; CYP2C19 activ: 1; PostGolgi ctrl: -1; CYP2C19 inh: -4; CYP2C9 inh: 1

Results for CCC(CC)C(=O)c1c[nH]c(C(=O)NCCCn2ccnc2)c1 ?
CYP2C9 act: 0.1; PostGolgi yeast: -1; CYP2C19 activ: 0.3; PostGolgi ctrl: 5; CYP2C19 inh: 67*; CYP2C9 inh: 92*

How did Cn1c(=NCC(O)COc2ccccc2)sc2ccccc21 (stereo not drawn) do in these assays?
CYP2C9 act: 0.6; PostGolgi yeast: -9; CYP2C19 activ: 0; PostGolgi ctrl: 3; CYP2C19 inh: 95*; CYP2C9 inh: 44

What do the screens show for `Cc1ccc(C(=O)O)cc1N1C(=O)c2cccc3cc(Br)cc(c23)C1=O`?
CYP2C9 act: 0.9; PostGolgi yeast: -17; CYP2C19 activ: 0.9; PostGolgi ctrl: -4; CYP2C19 inh: 12; CYP2C9 inh: 7

What do the screens show for `CSCCOC(=O)C1=C(C)NC(=O)CC1c1ccccc1Cl` (stereo not drawn)?
CYP2C9 act: 0.8; PostGolgi yeast: -5; CYP2C19 activ: 0.9; PostGolgi ctrl: 8; CYP2C19 inh: 15; CYP2C9 inh: 15

What do the screens show for `Cc1ccc(CN(c2ccc(C(=O)N3CCOCC3)cc2)S(C)(=O)=O)cc1`?
CYP2C9 act: 0.9; PostGolgi yeast: 1; CYP2C19 activ: 0.9; PostGolgi ctrl: 6; CYP2C19 inh: 13; CYP2C9 inh: 15

What do the screens show for `O=C(O)C1C2C=CC(C2)C1C(=O)NC(c1ccccc1)c1ccccc1` (stereo not drawn)?
CYP2C9 act: 1.3; PostGolgi yeast: 1; CYP2C19 activ: 1.2; PostGolgi ctrl: 14; CYP2C19 inh: -17; CYP2C9 inh: -35

Results for COc1ccc(C)cc1-n1nnnc1SCc1csc(C)n1 ?
CYP2C9 act: 0.3; PostGolgi yeast: 17; CYP2C19 activ: 0; PostGolgi ctrl: 0; CYP2C19 inh: 99*; CYP2C9 inh: 73*

How did Cc1cc(=O)oc2cc(OCC(O)CN3CCc4ccccc4C3)ccc12 (stereo not drawn) do in these assays?
CYP2C9 act: 0; PostGolgi yeast: 11; CYP2C19 activ: 0.4; PostGolgi ctrl: 0; CYP2C19 inh: 65*; CYP2C9 inh: 100*

What do the screens show for `COc1ccc(NC(=O)/C(Cl)=C(/Cl)S(=O)Cc2ccccc2)cn1` (stereo not drawn)?
CYP2C9 act: 0.1; PostGolgi yeast: 107*; CYP2C19 activ: 0.5; PostGolgi ctrl: 80*; CYP2C19 inh: 51*; CYP2C9 inh: 92*

How did O=C(CCCSc1nc2sc3c(c2c(=O)[nH]1)CCC3)NCCO do in these assays?
CYP2C9 act: 0.8; PostGolgi yeast: -4; CYP2C19 activ: 0.9; PostGolgi ctrl: 0; CYP2C19 inh: 6; CYP2C9 inh: 16

What do the screens show for `N#Cc1c(SCC(=O)O)nc(-c2ccccc2)c2c1CCCC2`?
CYP2C9 act: 0.7; PostGolgi yeast: 0; CYP2C19 activ: 1; PostGolgi ctrl: 9; CYP2C19 inh: 0; CYP2C9 inh: 29

How did CCn1c(SCc2nc3ccccc3nc2C)nnc1-c1cccs1 do in these assays?
CYP2C9 act: 1.1; PostGolgi yeast: -3; CYP2C19 activ: 0.1; PostGolgi ctrl: 4; CYP2C19 inh: 93*; CYP2C9 inh: -8

What do the screens show for `CCOC(=O)c1ccc(N2CSC3=C(C#N)C(c4ccc(OC)cc4OC)CC(=O)N3C2)cc1` (stereo not drawn)?
CYP2C9 act: 0.1; PostGolgi yeast: -2; CYP2C19 activ: 0.5; PostGolgi ctrl: -1; CYP2C19 inh: 52*; CYP2C9 inh: 91*

What do the screens show for `CCCCCCC1CC(C)(/C(C)=N/NC(N)=O)OC1=O` (stereo not drawn)?
CYP2C9 act: 0.9; PostGolgi yeast: 1; CYP2C19 activ: 0.9; PostGolgi ctrl: 6; CYP2C19 inh: 14; CYP2C9 inh: 7

How did O=C1COc2ccc(C(=O)c3ccccc3)cc2CN1 do in these assays?
CYP2C9 act: 0.9; PostGolgi yeast: 14; CYP2C19 activ: 0.8; PostGolgi ctrl: 5; CYP2C19 inh: 17; CYP2C9 inh: 7

Bioassay records deposited in PubChem by several laboratories.
